How the values were obtained:
Conditions in all cases: concentration: 1 μM,replicates: in singlicate; n = 1
[1] = test system: RPS6KA4(Kin.Dom.1-N-terminal)
[2] = test system: RPS6KA4(Kin.Dom.2-C-terminal)
[3] = test system: RPS6KA5(Kin.Dom.1-N-terminal)
[4] = test system: RPS6KA5(Kin.Dom.2-C-terminal)
[5] = test system: T1, RSK1(Kin.Dom.1-N-terminal)
T1 construct: gene RPS6KA1

[6] = test system: T2, RSK1(Kin.Dom.2-C-terminal)
T2 construct: gene RPS6KA1

[7] = test system: T3, RSK2(Kin.Dom.1-N-terminal)
T3 construct: gene RPS6KA3

[8] = test system: T4, RSK2(Kin.Dom.2-C-terminal)
T4 construct: gene RPS6KA3

[9] = test system: T5, RSK3(Kin.Dom.1-N-terminal)
T5 construct: gene RPS6KA2

[10] = test system: T6, RSK3(Kin.Dom.2-C-terminal)
T6 construct: gene RPS6KA2
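Note: KINOMEscan kinase panel screen.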

| Compound | %Inh [1] [%] | %Inh [2] [%] | %Inh [3] [%] | %Inh [4] [%] | %Inh [5] [%] | %Inh [6] [%] | %Inh [7] [%] | %Inh [8] [%] | %Inh [9] [%] | %Inh [10] [%] |
| --- | --- | --- | --- | --- | --- | --- | --- | --- | --- | --- |
| CN(c1cccc(CNc2nc(Nc3ccc4c(c3)CC(=O)N4)ncc2C(F)(F)F)c1)S(C)(=O)=O | 48 | 3 | 12 | 20 | 67 | 13 | 87 | 23 | 78 | 27 |
| CSc1nccc(-c2c(-c3ccc(F)cc3)ncn2CCCN2CCOCC2)n1.Cl [SB-217146] | 27 | 0 | 0 | 4 | 3 | 17 | 46 | 0 | 0 | 18 |
| CCNCC(Cc1ccccc1)NC(=O)c1cc(Br)c(-c2ccnc3[nH]ccc23)s1.Cl.Cl (stereo not shown) [GSK1383280] | 67 | 21 | 43 | 22 | 21 | 18 | 42 | 0 | 10 | 1 |
| CC(C)c1nc(-c2cccc(NS(=O)(=O)c3ccccc3)c2)c(-c2ccnc(Nc3ccc4c(c3)CN(C)CC4)n2)s1 [GSK1649598] | 33 | 0 | 4 | 0 | 73 | 44 | 10 | 0 | 15 | 0 |
| Cl.c1ccc(Oc2ccc(Nc3ccnc4cc(-c5ccc(CN6CCNCC6)o5)ccc34)cc2)nc1 [GW567142] | 0 | 0 | 0 | 14 | 2 | 16 | 0 | 0 | 0 | 9 |
| COc1cc(Nc2nccc(N3CCC(NC(=O)c4cccc(C#N)c4)C3)n2)cc(OC)c1OC (stereo not shown) [GSK1379751] | 0 | 0 | 0 | 34 | 17 | 0 | 0 | 0 | 4 | 0 |
| O=C(Nc1cccc(C(F)(F)F)c1)c1cccc(Oc2ccc3nccn3n2)c1 | 9 | 0 | 8 | 0 | 25 | 0 | 10 | 48 | 23 | 68 |

Source: paper PMC5540273 (PLoS ONE, 2017)
